# Source: the supplement of paper PMC10981050
# Values joined by “and” are separate entries in the source; they are usually repeats but may differ in a detail not shown here. Equal entries are not always repeated. Structures can show the parent of a compound that is named as a salt.
# Assays:
# Experiment in all cases: cell viability relative to vehicle control; higher = less cytotoxic
# K562 = settings: 10 µM; SRSF2 genotype: SRSF2 wt/wt
# Outline: (§1)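 CRISPR-edited SRSF2 P95 mutant and isogenic wild-type clones of four leukaemia lines were screened against Selleck bioactive, kinase and epigenetic probe libraries, with identity-inconsistent compounds removed. Compounds were acoustically dispensed into 384-well plates at a single 10 µM dose, with 2000 cells in 50 µL medium per well. After 48 h, supernatant was removed and CellTiter-Glo luminescence was read. Viability was expressed as percent of the on-plate DMSO vehicle control, analysed in Genedata Screener.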
# MARIMO = settings: 10 µM
# Outline: as §1
# MOLM14 = settings: 10 µM
# Outline: as §1
# OCI-AML2 = settings: 10 µM
# Outline: as §1
SMILES,cell viability (K562),cell viability (MARIMO; SRSF2 genotype: SRSF2 P95H/wt),cell viability (MARIMO; SRSF2 genotype: SRSF2 wt/wt),cell viability (MOLM14; SRSF2 genotype: SRSF2 P95H/wt),cell viability (MOLM14; SRSF2 genotype: SRSF2 wt/wt),cell viability (OCI-AML2; SRSF2 genotype: P95H/wt),cell viability (OCI-AML2; SRSF2 genotype: wt/wt)
CCS(=O)(=O)N1CCN(c2ccc(Nc3ncc(C(N)=O)c(NC4CC4)n3)cc2)CC1,63.2%,65.2%,63.1%,7.8%,8.15%,12.1%,15.5%
Cc1coc2c1C(=O)C(=O)c1c-2ccc2c1CCCC2(C)C [Tanshinone IIA (Tanshinone B)],52.2%,98.2%,89%,88.8%,79.7%,84.1%,83.3%
Nc1cc(N)c(N)cc1N,69.4%,104%,109%,96.3%,105%,103%,103%
c1cc(-c2cnn3cc(-c4ccc(OCCN5CCCCC5)cc4)cnc23)ccn1 [Dorsomorphin (Compound C)],64.1%,73.8%,80.9%,16.4%,10.9%,33.1%,36.2%
COc1cc([C@@H]2c3cc4c(cc3[C@@H](O[C@@H]3O[C@@H]5CO[C@@H](C)O[C@H]5[C@H](O)[C@H]3O)[C@H]3COC(=O)[C@H]23)OCO4)cc(OC)c1O [Etoposide (VP-16)],82%,7.2%,6.84%,15.3%,4.31%,13%,14.8%
C[C@H](CS)C(=O)N1CCC[C@H]1C(=O)O [Captopril (Capoten)],,103%,106%,102%,102%,97.7%,97.8%
O=C(CCCCCCNC(=O)c1cnc(N(c2ccccc2)c2ccccc2)nc1)NO,52.1%,17.6%,35.3%,2.73%,2.08%,0.54%,1.52%
CC1(C)CC[C@]2(C(=O)O)CC[C@]3(C)C(=CC[C@@H]4[C@@]5(C)CC[C@H](O[C@@H]6O[C@H](C(=O)O)[C@@H](O)[C@H](O[C@@H]7OC[C@@H](O)[C@H](O)[C@H]7O)[C@H]6O)C(C)(C)[C@@H]5CC[C@]43C)[C@@H]2C1 [Momordin Ic],88.8%,103%,108%,110%,103%,97.2%,96.6%
CC(=O)Oc1cc(C)c(OC(C)=O)c2ccccc12 [Menadiol Diacetate],95.2%,49.6%,53.5%,15.3%,7.05%,5.63%,11.2%
COc1cc(-c2cc(-c3ccc(N4CCNCC4)cc3)cnc2C)cc(OC)c1OC,31.1%,46.2%,46.9%,37.1%,31.9%,17.7%,29.3%
O=C1[C@H](Cc2ccc(O)cc2)N2C(=O)CCN(C(=O)NCc3ccccc3)[C@H]2CN1Cc1cccc2ccccc12,47% and 37.9%,60.6% and 53.5%,59.4% and 48.2%,63.6% and 52%,43.8% and 35.6%,54.4% and 45.4%,42.3% and 36.8%
O=C(O[C@@H]1Cc2c(O)cc(O)cc2O[C@H]1c1cc(O)c(O)c(O)c1)c1cc(O)c(O)c(O)c1 [Gallocatechin gallate],71%,91.1%,91.7%,77.3%,67.3%,94.1%,87.8%
O=C(NC1CCNCC1)c1n[nH]cc1NC(=O)c1c(Cl)cccc1Cl,26.4% and 27.1%,13.2% and 15.4%,6.7% and 6.57%,3.09% and 4.11%,0.56% and 0.84%,5.65% and 5.71%,17.9% and 18%
Cc1cnc(-c2cnc(NCCNc3ccc(C#N)cn3)nc2-c2ccc(Cl)cc2Cl)[nH]1,63.6% and 69.4%,96.3% and 94.4%,119% and 126%,87.2% and 98.8%,103% and 110%,95.8% and 99.6%,124% and 133%
COc1cc2c[n+](C)c3c4cc5c(cc4ccc3c2cc1OC)OCO5 [Nitidine Chloride],46.1%,38.6%,34.6%,0.55%,0.7%,0.61%,0.76%
NC(CO)C(=O)NNCc1ccc(O)c(O)c1O (configuration not stated) [Benserazide HCl],80.2%,103%,95.5%,85.3%,71.6%,94.2%,99.5%
c1nc2c(NC3CCCCC3)nc(Nc3ccc(N4CCOCC4)cc3)nc2[nH]1 [Reversine],70.6%,38%,33.8%,9.79%,7.29%,10.8%,16.3%
CC(Nc1nc(N2CCCC2)nc2ccccc12)c1ccccc1 (configuration not stated) [Importazole],29.2%,46.3%,64.7%,51.2%,48.2%,51.8%,58.2%
NC(=O)Nc1sc(-c2ccc(F)cc2)cc1C(N)=O,79.8%,56.3%,50%,20.5%,11%,20.2%,26.5%

SMILES,cell viability (K562),cell viability (MARIMO; SRSF2 genotype: SRSF2 P95H/wt),cell viability (MARIMO; SRSF2 genotype: SRSF2 wt/wt),cell viability (MOLM14; SRSF2 genotype: SRSF2 P95H/wt),cell viability (MOLM14; SRSF2 genotype: SRSF2 wt/wt),cell viability (OCI-AML2; SRSF2 genotype: P95H/wt),cell viability (OCI-AML2; SRSF2 genotype: wt/wt)
O=C(NC1CC1)c1cc(-c2cccs2)on1 [Isoxazole 9 (ISX-9)],53.5%,58.5%,63%,46.8%,35.5%,74.8%,74.7%
O=C(CCCCCCNC(=O)c1cnc(N(c2ccccc2)c2ccccc2Cl)nc1)NO [Citarinostat (ACY-241)],47.4%,8.12%,20.9%,2.1%,1.84%,0.7%,1.25%
COc1cccc(-c2ccc(NC(=O)C3=C(C(=O)O)CCC3)c(F)c2)c1 [Vidofludimus],93.2%,115%,120%,114%,108%,112%,112%
CCOc1ccn(-c2ccc(F)cc2)c(=O)c1C(=O)Nc1ccc(Oc2ccnc(N)c2Cl)c(F)c1,42%,69.1%,82.8%,11.3%,6.04%,20.9%,28.1%
COc1cc2ncnc(Nc3ccc(F)c(Cl)c3)c2cc1OCCCN1CCOCC1 [Gefitinib (ZD1839)],,63.4%,63.1%,39.7%,45.2%,53.4%,50.9%
Oc1ccc2c(c1)OC[C@]1(O)Cc3cc(O)c(O)cc3[C@H]21 [Brazilin],85.9%,46.3%,11.3%,40.4%,45.2%,73.2%,77.5%
CCNC(=O)C#Cc1ccc2c(C(=Nc3ccc(CN(C)C)cc3)c3ccccc3)c(O)[nH]c2c1,53.4%,26.7%,25.1%,4.97%,7.91%,11.9%,17.2%
C[C@H]1O[C@@H](O[C@H]2CC[C@@]3(C)[C@@H](CC[C@]4(C)[C@@H]3C=C[C@]35OC[C@@]6(CCC(C)(C)C[C@H]63)[C@@H](O)C[C@]54C)[C@]2(C)CO)[C@H](O)[C@@H](O[C@@H]2O[C@H](CO)[C@@H](O)[C@H](O)[C@H]2O)[C@H]1O [Saikosaponin A],23.1%,40.9%,46.1%,23.8%,28.7%,42.2%,45%
COc1cc2nccc(Oc3ccc(NC(=O)Nc4ccc(F)cc4F)c(F)c3)c2cc1OC,93.5%,109%,112%,25.1%,19.4%,40.2%,51.5%
NC(=O)c1cccc(-c2cc(Nc3ccc(OC(F)(F)F)cc3)ncn2)c1,26.8%,70.1%,58.7%,102%,102%,43.7%,55.3%
Cc1cc(C)c(Nc2ccnc(Nc3ccc(C#N)cc3)n2)c(C)c1 [Dapivirine (TMC120)],45.5%,86%,70.6%,75%,81.1%,69%,31.3%
CNC(=O)c1ccccc1Nc1nc(Nc2ccc(N3CCOCC3)cc2OC)ncc1Cl,113%,44.3%,39.6%,9.8%,6.5%,13.3%,20.4%
COc1ccc(N2C(=O)/C(=C\c3ccc([N+](=O)[O-])s3)SC2=S)cc1,66.2%,71.8%,52.8%,36.7%,58.2%,0.66%,5.17%
O=C(Cc1cccc(OC(F)(F)F)c1)Nc1ccc(CCCCc2nnc(NC(=O)Cc3ccccn3)s2)nn1,58.5%,23.7%,21.2%,44.3%,53.4%,20.1%,24.8%
COc1cc(O)cc(O)c1C(=O)C=Cc1ccccc1 [Cardamonin],77.8%,54.5%,70.9%,33.1%,74.1%,52.6%,51.2%
O=C(O)C(=O)O.[NH-]C1CCCCC1[NH-].[Pt+2] (configuration not stated) [Oxaliplatin (Eloxatin)],72.8%,22%,62%,56.1%,48.2%,23.8%,62.9%
O=C(NCCN1CCOCC1)Nc1ccc(C(=O)/C=C/c2cccc(N3CCOCC3)n2)cc1,15.2%,21.2%,19.2%,1.13%,1.01%,5.44%,16.6%
CC=C(C)C(=O)OC1C(OC(C)=O)C2(CO)C(O)CC3(C)C(=CCC4C5(C)CCC(OC6OC(C(=O)O)C(OC7OC(CO)C(O)C(O)C7O)C(O)C6OC6OC(CO)C(O)C(O)C6O)C(C)(CO)C5CCC43C)C2CC1(C)C (configuration not stated) [Escin],48.9%,90.1%,90.1%,53.3%,67.9%,23.9%,31.4%
